Results on 36 compounds are retold here after PubChem BioAssay (NCATS).

The structures appear in SMILES notation. Inconclusive results are not listed. A number with no mark means an inactive call. Activity calls are given as the source filed them. The call rests on the fitted dose curve; in most records, active means well fitted inhibition curve with a large enough effect; inconclusive means small, poorly fitted or top-dose-only effect; inactive means flat fitted curve, though single readings scatter.
On the % scale 0 is the no-effect control and ±100 the full control effect; potency means the concentration at half of the fitted maximal effect.

Voltage-gated inwardly rectifying potassium channel KCNH2 (Homo sapiens), sequence (Q12809 whole entry, looked up): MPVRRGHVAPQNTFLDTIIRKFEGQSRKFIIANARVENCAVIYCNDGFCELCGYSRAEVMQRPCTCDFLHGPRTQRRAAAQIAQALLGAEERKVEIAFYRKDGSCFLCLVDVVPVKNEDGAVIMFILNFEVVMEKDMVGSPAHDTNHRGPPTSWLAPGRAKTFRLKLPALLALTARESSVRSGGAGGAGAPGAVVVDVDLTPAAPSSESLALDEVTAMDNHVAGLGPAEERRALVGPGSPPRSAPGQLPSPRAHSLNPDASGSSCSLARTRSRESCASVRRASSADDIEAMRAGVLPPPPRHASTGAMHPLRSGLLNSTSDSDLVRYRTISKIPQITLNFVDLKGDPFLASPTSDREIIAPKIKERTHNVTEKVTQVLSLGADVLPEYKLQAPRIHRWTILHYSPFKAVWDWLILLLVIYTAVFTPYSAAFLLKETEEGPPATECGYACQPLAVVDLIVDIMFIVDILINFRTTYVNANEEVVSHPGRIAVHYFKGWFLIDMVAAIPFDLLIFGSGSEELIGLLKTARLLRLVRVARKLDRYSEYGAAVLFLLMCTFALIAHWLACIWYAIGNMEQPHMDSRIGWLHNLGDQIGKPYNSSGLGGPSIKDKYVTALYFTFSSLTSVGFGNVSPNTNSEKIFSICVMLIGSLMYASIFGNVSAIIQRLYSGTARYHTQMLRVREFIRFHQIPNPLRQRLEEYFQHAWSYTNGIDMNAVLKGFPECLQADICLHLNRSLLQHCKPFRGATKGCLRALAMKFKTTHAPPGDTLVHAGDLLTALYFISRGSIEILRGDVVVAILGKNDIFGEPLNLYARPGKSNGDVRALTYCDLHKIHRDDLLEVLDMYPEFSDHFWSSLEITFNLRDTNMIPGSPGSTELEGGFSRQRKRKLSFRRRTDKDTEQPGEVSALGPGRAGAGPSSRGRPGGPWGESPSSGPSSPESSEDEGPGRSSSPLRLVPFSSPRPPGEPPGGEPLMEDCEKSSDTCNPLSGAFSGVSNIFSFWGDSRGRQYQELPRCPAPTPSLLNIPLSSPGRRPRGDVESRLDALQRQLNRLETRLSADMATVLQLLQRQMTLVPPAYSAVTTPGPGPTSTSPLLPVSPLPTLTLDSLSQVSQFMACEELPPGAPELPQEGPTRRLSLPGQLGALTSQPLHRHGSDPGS

This test concerns the target Voltage-gated inwardly rectifying potassium channel KCNH2 (Homo sapiens) (UniProt Q12809). The test can be described thus: qHTS Assay for Small Molecule Inhibitors of the Human hERG Channel Activity (AID 588834).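 Further: lower thallium flux fluorescence means stronger hERG block; nearly all actives have a fitted effect of over 50% in size.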 On activity change, negative = inhibition: top concentration of the series differs between compounds. Particulars: U2OS BacMam hERG, FluxOR thallium flux fluorescence; series mostly up to 46.1 µM; activity change, negative = inhibition: at the top concentration. In outline:
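In hERG-transduced U2OS cells, dye-loaded for 1 hr at room temperature in dark, test compounds incubated 10 min at 37 °C before thallium stimulation. AC50 values derived by Hill modelling of concentration-response.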
Turning to `COc1cc(N)c(Cl)cc1C(=O)NC1CCN(Cc2ccccc2)CC1`, the Potency is 5.01 µM (active).

As for `CC[C@H](c1ccc(O)cc1)[C@@H](CC)c1ccc(O)cc1`, the “activity change, negative = inhibition” value is 10.9% [at 20.6 µM].

Take `CCN(CC)CCOc1ccccc1C(=O)CCc1ccccc1`: the Potency was 1.12 µM (active).

Turning to `CN(Cc1ccc(C(C)(C)C)cc1)Cc1cccc2ccccc12`, the Potency is 7.94 µM (active).

For `CCOC(=O)Nc1ccc2c(c1)N(C(=O)CCN1CCOCC1)c1ccccc1S2`, the “activity change, negative = inhibition” value is -20.6% [at 20.6 µM].

Take `C=CCN1CCc2nc(N)sc2CC1`: the “activity change, negative = inhibition” value is 6.6%.

As for `NS(=O)(=O)Cc1noc2ccccc12`, the “activity change, negative = inhibition” value was 0.213%.

Consider `O=[N+]([O-])c1cccc(S(=O)(=O)NCCNS(=O)(=O)c2cccc([N+](=O)[O-])c2)c1`, for which the “activity change, negative = inhibition” value was -17.7%.

Take `O=C(CN1CCN(Cc2ccc3c(c2)OCO3)CC1)N1c2ccccc2Sc2ccccc21`: the Potency is 2.51 µM (active).

Take `NCCNC(=O)c1ccc(Cl)cn1`: the “activity change, negative = inhibition” value was -0.11%.

On to `CN=C(N)NCCC[C@H](N)C(=O)O`, for which the “activity change, negative = inhibition” value was -7.36%.

For the compound `CCOC(=O)[C@H](CCc1ccccc1)N[C@@H](C)C(=O)N1[C@H](C(=O)O)C[C@H]2CCCC[C@@H]21`, the “activity change, negative = inhibition” value was -5.21%.

As to `Cc1ccc2c(Br)cc(Br)c(O)c2n1`, the “activity change, negative = inhibition” value is 11.1%.

With `O=C(O)C1(C(=O)O)CCC1.[NH2-].[NH2-].[Pt+2]`, the “activity change, negative = inhibition” value was 8.06%.

With `CCOc1cc(OCC)c(C(=O)CCC(=O)O)cc1OCC`, the “activity change, negative = inhibition” value was 5.32%.

Regarding `CCCCCCCCCCCCCC[N+](C)(C)Cc1ccccc1`, the Potency is 7.94 µM (active).

As to `CC(C)NCC(O)c1ccc2ccccc2c1` (stereo unspecified), the “activity change, negative = inhibition” value is 3.32%.

As for `CCCCCCCCCCCCSCCOCCO`, the “activity change, negative = inhibition” value was 4.74%.

`C#C[C@]1(OC(C)=O)CC[C@H]2[C@@H]3CCC4=C/C(=N/O)CC[C@@H]4[C@H]3CC[C@@]21CC`: the “activity change, negative = inhibition” value is -27.1%.

Turning to `CCCCNc1ccc(C(=O)OCCOCCOCCOCCOCCOCCOCCOCCOCCOC)cc1`, the “activity change, negative = inhibition” value is 8.12% [at 20.6 µM].

With `O=c1[nH]c(=O)n([C@H]2C[C@H](O)[C@@H](CO)O2)cc1F`, the “activity change, negative = inhibition” value was 0.535%.

`CC(C)(C)NC[C@H](O)COc1nsnc1N1CCOCC1`: the “activity change, negative = inhibition” value was -3.17%.

For `Cc1ccc(-c2ncc(Cl)cc2-c2ccc(S(C)(=O)=O)cc2)cn1`, the “activity change, negative = inhibition” value is -8.02%.

On to `CCc1oc2ccccc2c1C(=O)c1cc(Br)c(O)c(Br)c1`, for which the “activity change, negative = inhibition” value is -19%.

On to `CO[C@]12C[C@@H](COC(=O)c3cncc(Br)c3)CN(C)[C@@H]1Cc1cn(C)c3cccc2c13`, for which the Potency was 0.398 µM (active).

As to `c1ccc(CC2=NCCN2)cc1`, the “activity change, negative = inhibition” value is -14.6% [at 20.6 µM].

For the compound `NC(N)=NCc1cccc(I)c1`, the “activity change, negative = inhibition” value is -2.8%.

For the compound `NCc1ccccc1Sc1ccccc1CO`, the “activity change, negative = inhibition” value was -6.47%.

Consider `CN(CCCN1c2ccccc2CCc2ccccc21)CC(=O)c1ccc(Cl)cc1`, for which the Potency was 5.01 µM (active).

As to `COc1ccccc1N1CCN(CCCCNC(=O)c2ccc(-c3ccc(C(C)=O)cc3)cc2)CC1`, the Potency was 1.26 µM (active).

Consider `NC(=S)N/N=C/c1cccnc1`, for which the “activity change, negative = inhibition” value is 7.02%.

For `CNCCCCOc1ccccc1Cc1ccccc1`, the Potency was 6.31 µM (active).

On to `O=C(Nc1ncc([N+](=O)[O-])s1)c1cccs1`, for which the “activity change, negative = inhibition” value was 5.74%.

As to `Cl/C(=C\n1cncn1)c1ccc(Cl)cc1Cl`, the “activity change, negative = inhibition” value is -16.7%.

`O=C(CCN1CCN2CCCC2C1)N1c2ccccc2Sc2ccc(Cl)cc21` (stereo unspecified): the Potency was 15.8 µM (active).

On to `Cc1c(-c2ccccc2)oc2c(C(=O)OCCN3CCCCC3)cccc2c1=O`, for which the “activity change, negative = inhibition” value is -13.4% [at 20.6 µM].
